Assay [1] in a line: qHTS assay to identify small molecule antagonists of the peroxisome proliferator-activated receptor delta (PPARd) signaling pathway - cell viability counter screen (AID 743213; active means well fitted curve in the direction sought with a large enough effect in the repeat runs; an effect the other way counts as inactive or inconclusive; further: nearly all actives have a fitted effect of over 50% in size; further: potency means the concentration at half of the fitted maximal effect). Summed up: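 In this counter screen, HEK293H cells carrying a UAS-beta-lactamase reporter are co-treated with test compounds and 300 nM L165041 (final) for 17 h at 37 C; cell viability is quantified by CellTiter-Glo luminescence.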

Assay [2] in a line: qHTS assay to identify small molecule agonists of the farnesoid-X-receptor (FXR) signaling pathway - cell viability counter screen (AID 743218; active means well fitted curve in the direction sought with a large enough effect in the repeat runs; an effect the other way counts as inactive or inconclusive; further: nearly all actives have a fitted effect of over 45% in size; further: potency means the concentration at half of the fitted maximal effect). Summed up: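 FXR-UAS-bla HEK 293T cells exposed to compounds for 16 h at 37C. Cytotoxicity read in the same wells by CellTiter-Glo luminescence after 30 min at room temperature, following the beta-lactamase FRET read.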
Assay [3] can be described thus: qHTS assay to identify small molecule agonists of the vitamin D receptor (VDR) signaling pathway - cell viability counter screen (AID 743224; active means well fitted curve in the direction sought with a large enough effect in the repeat runs; an effect the other way counts as inactive or inconclusive; further: nearly all actives have a fitted effect of over 50% in size; further: potency means the concentration at half of the fitted maximal effect). Summed up:
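VDR-bla cells, 4 h after plating, exposed to compounds for 16 h at 37C; viability then read in the same wells as CellTiter-Glo luminescence after 30 min at room temperature, following the bla FRET read.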

Assay [4] in a line: qHTS assay to identify small molecule antagonists of the vitamin D receptor (VDR) signaling pathway - cell viability counter screen (AID 743225; active means well fitted curve in the direction sought with a large enough effect in the repeat runs; an effect the other way counts as inactive or inconclusive; further: nearly all actives have a fitted effect of over 50% in size). Summed up: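 In this counter screen, VDR-bla HEK 293T cells receive test compound plus 3 nM final calcitriol for 16 h at 37C. Room-temperature steps of 2 h with the beta-lactamase substrate, then 30 min with CellTiter-Glo, precede the luminescence read.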

Assay [5] is described as follows: qHTS assay to identify small molecule agonists of the NFkB signaling pathway - cell viability counter screen (AID 1159515). Further: series mostly up to about 61 µM; nearly all actives have a fitted effect of over 55% in size. Summed up:
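NFkB-bla ME-180 cells, 2,000/well, plated overnight at 37 C; compound added for 5 hr at 37 C. Viability read in the same wells as the bla reporter, by CellTiter-Glo luminescence after 30 min at room temperature.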

The nature of assay [6]: qHTS assay to identify small molecule agonists of the endoplasmic reticulum stress response signaling pathway (AID 1159516; active means well fitted activation curve with a large enough effect in the signal ratio in the repeat runs, not every such curve was filed as active; the % refers to the signal ratio). The method, boiled down:
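CellSensor ESRE-bla HeLa cells, 1,500 per well, plated overnight, then exposed to compounds for 5 hr at 37 C. Beta-lactamase reporter read with LiveBLAzer B/G FRET substrate after 2 hr at room temperature, 405 nm excitation, 460 and 530 nm emission.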

Assay [7] can be described thus: qHTS assay to identify small molecule agonists of the endoplasmic reticulum stress response signaling pathway - cell viability counter screen (AID 1159517).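 Further: HeLa cells carrying an ER stress response element beta-lactamase reporter; series mostly up to about 61 µM; nearly all actives have a fitted effect of over 50% in size.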 The method, boiled down:
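Cells, HeLa ESRE-bla; density, 1,500/well; dosing, 5 hr at 37 C, 5% CO2; readout, CellTiter-Glo luminescence after 30 min RT.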

A short description of assay [8]: qHTS assay to identify small molecule antagonists of the retinoid-related orphan receptor gamma (ROR-gamma) signaling pathway - cell viability counter screen (AID 1159520; active means well fitted curve in the direction sought with a large enough effect in the repeat runs; an effect the other way counts as inactive or inconclusive; further: nearly all actives have a fitted effect of over 50% in size). Summed up:
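Cytotoxicity was read from cellular ATP (CellTiter-Glo luminescence) after 16 hr at 37 C with 1 uM doxycycline induction. The inducer was added 2 hr after compound transfer to Tet-on ROR gamma CHO cells.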

A short description of assay [9]: qHTS assay to identify small molecule agonists of the AP-1 signaling pathway - cell viability counter screen (AID 1159525). Further: nearly all actives have a fitted effect of over 55% in size. Summed up: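 Luminescent ATP readout (Cell Titer Glo, 30 min RT), normalised to DMSO and tetra n-octyl ammonium bromide controls. Cells were ME-180 AP-1-bla in 0.5% dialyzed FBS Opti-MEM, with a 5 h, 37 °C compound exposure.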
The nature of assay [10]: qHTS assay to identify small molecule agonists of the AP-1 signaling pathway (AID 1159526).
For assay [11], the target named is Retinoic acid receptor RXR-alpha (Homo sapiens) (UniProt P19793). Put plainly: qHTS assay to identify small molecule agonists of the RXR signaling pathway (AID 1159527). Further: nearly all actives have a fitted effect of over 35% in size. Summed up: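 Fluorescence ratio readout (460 vs 530 nm) from GeneBLAzer RXR-alpha HEK 293T cells after 16 hr compound treatment; cells seeded 5 hr beforehand in low-serum, charcoal-stripped medium.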

Assay [12] can be described thus: qHTS assay to identify small molecule agonists of the peroxisome proliferator-activated receptor delta (PPARd) signaling pathway - cell viability counter screen (AID 743211; active means well fitted curve in the direction sought with a large enough effect in the repeat runs; an effect the other way counts as inactive or inconclusive; further: nearly all actives have a fitted effect of over 55% in size; further: potency means the concentration at half of the fitted maximal effect). The method, boiled down: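 Following 5 h plating at 37 C and 5% CO2, PPARd UAS-bla HEK293H cells took up test compounds for 17 h. Viability was quantified by luminescence 30 min after CellTiter-Glo addition at room temperature.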

Assay [13] has as its target Peroxisome proliferator-activated receptor delta (Homo sapiens) (UniProt Q03181). Put plainly: qHTS assay to identify small molecule agonists of the peroxisome proliferator-activated receptor delta (PPARd) signaling pathway (AID 743212). The method, boiled down:
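HEK293H UAS-bla reporter cells, human PPARd system; compounds delivered in DMSO after 5 h plating, then at 37 C. Beta-lactamase FRET read, 2 h RT substrate step.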

Assay [14] is described as follows: qHTS assay to identify small molecule antagonists of the farnesoid-X-receptor (FXR) signaling pathway - cell viability counter screen (AID 743221; active means well fitted cell-killing curve with a large enough effect in the repeat runs, not every such curve was filed as active; further: nearly all actives have a fitted effect of over 50% in size). Summed up:
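Compound effects on cell number were measured as CellTiter-Glo luminescence in HEK 293T cells expressing FXR-UAS-bla, after 16 h at 37 C with 50 uM CDCA (final).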

Assay [15] deals with Vitamin D3 receptor (Homo sapiens) (UniProt P11473). Put plainly: qHTS assay to identify small molecule agonists of the vitamin D receptor (VDR) signaling pathway (AID 743222). The method, boiled down:
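VDR-bla cells plated 4 h at 37 C, then exposed to compounds for 16 h at 37 C. Beta-lactamase reporter activity measured by fluorescence after 2 h room-temperature loading with LiveBLAzer B/G FRET substrate.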

For assay [16], the target named is Peroxisome proliferator-activated receptor delta (Homo sapiens) (UniProt Q03181). Put plainly: qHTS assay to identify small molecule antagonists of the peroxisome proliferator-activated receptor delta (PPARd) signaling pathway (AID 743215; active means well fitted inhibition curve with a large enough effect in the signal ratio in the repeat runs, not every such curve was filed as active; the % refers to the signal ratio;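 further: cells stimulated with agonist L165041 at 300 nM final during compound exposure; series mostly up to about 62 µM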). The method, boiled down: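 PPARd-bla HEK293H cells (UAS-bla reporter) preincubated 5 h, then given compound plus 300 nM final L165041 agonist for 17 h at 37 C. Beta-lactamase activity read by LiveBLAzer B/G FRET substrate fluorescence after 2 h at room temperature.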

In assay [17] the target is Bile acid receptor (Homo sapiens) (UniProt Q96RI1). As to the kind of experiment: qHTS assay to identify small molecule antagonists of the farnesoid-X-receptor (FXR) signaling pathway (AID 743217; active means well fitted inhibition curve with a large enough effect in the signal ratio in the repeat runs, not every such curve was filed as active; the % refers to the signal ratio). The method, boiled down: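 FXR-UAS-bla HEK 293T cells (beta-lactamase reporter) given compound plus chenodeoxycholic acid (50 uM final), 16 h at 37C. LiveBLAzer B/G FRET substrate added for 2 h at room temperature; fluorescence read.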

Assay [18] has as its target Vitamin D3 receptor (Homo sapiens) (UniProt P11473). Put plainly: qHTS assay to identify small molecule antagonists of the vitamin D receptor (VDR) signaling pathway (AID 743223; active means well fitted inhibition curve with a large enough effect in the signal ratio in the repeat runs, not every such curve was filed as active; the % refers to the signal ratio). Summed up:
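Beta-lactamase activity in VDR-bla cells is measured by FRET substrate fluorescence (2 h, room temperature) after cells spend 16 h at 37C with test compound and 3 nM final 1alpha,25-dihydroxyvitamin D3.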

Results filed as inconclusive are left out. A number with no mark means an inactive call. Activity calls are given as the source filed them. Unless noted, the call rests on the fitted dose curve.

Sequence of Peroxisome proliferator-activated receptor delta (Homo sapiens) (Q03181 whole entry, looked up): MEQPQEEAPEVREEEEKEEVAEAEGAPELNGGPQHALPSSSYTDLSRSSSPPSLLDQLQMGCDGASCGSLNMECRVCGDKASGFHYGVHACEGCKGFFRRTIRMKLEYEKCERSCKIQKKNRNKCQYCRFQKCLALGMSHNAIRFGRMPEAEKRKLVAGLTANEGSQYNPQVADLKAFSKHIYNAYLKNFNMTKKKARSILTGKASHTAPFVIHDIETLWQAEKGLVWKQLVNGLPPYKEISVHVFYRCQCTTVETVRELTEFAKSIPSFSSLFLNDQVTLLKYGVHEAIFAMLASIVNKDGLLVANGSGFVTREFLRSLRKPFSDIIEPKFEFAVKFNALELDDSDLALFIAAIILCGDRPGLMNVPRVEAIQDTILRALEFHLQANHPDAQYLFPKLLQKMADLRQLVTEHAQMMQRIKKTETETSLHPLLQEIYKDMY
Sequence of Vitamin D3 receptor (Homo sapiens) (P11473 whole entry, looked up): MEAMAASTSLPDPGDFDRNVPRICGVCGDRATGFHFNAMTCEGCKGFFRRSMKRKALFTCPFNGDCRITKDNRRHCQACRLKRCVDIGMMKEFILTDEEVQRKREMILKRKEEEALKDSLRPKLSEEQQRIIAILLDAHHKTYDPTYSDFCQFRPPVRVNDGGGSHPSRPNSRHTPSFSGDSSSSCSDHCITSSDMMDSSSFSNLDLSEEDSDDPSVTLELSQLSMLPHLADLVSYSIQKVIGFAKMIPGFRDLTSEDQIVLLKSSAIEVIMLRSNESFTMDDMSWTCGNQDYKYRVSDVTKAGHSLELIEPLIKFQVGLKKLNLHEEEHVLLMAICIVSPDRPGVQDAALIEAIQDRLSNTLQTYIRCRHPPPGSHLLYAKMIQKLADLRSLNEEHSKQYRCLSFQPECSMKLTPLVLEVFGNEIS
Sequence of Retinoic acid receptor RXR-alpha (Homo sapiens) (P19793 whole entry, looked up): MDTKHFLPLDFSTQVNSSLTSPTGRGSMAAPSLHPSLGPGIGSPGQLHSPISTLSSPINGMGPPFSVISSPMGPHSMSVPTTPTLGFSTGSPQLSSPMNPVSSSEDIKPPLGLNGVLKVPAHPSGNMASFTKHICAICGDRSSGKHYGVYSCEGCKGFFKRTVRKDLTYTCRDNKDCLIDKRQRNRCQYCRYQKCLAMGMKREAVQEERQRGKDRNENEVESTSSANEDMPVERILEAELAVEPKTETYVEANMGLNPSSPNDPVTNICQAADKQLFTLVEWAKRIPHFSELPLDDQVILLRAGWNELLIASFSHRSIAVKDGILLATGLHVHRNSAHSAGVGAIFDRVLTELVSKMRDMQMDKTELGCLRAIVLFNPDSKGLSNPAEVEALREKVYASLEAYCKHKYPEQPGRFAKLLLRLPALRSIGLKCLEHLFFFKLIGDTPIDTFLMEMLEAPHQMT
Sequence of Bile acid receptor (Homo sapiens) (Q96RI1 whole entry, looked up): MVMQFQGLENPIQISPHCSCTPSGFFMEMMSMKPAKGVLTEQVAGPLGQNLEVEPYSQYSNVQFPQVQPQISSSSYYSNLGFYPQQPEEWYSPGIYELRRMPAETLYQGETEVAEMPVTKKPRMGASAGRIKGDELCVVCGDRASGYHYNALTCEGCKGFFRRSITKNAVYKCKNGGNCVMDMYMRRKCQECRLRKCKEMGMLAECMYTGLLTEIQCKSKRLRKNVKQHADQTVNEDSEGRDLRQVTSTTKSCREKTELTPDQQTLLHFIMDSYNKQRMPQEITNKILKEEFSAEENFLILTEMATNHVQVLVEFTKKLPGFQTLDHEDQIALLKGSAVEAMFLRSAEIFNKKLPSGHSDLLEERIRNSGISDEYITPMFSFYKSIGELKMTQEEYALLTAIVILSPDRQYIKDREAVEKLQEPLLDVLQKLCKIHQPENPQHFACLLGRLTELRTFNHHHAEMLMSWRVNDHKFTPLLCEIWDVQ

For `CNN`, the Potency entry in assay [1], in assay [2], in assay [3], in assay [4], in assay [5] and in assay [6] was “inactive” each time. The Potency result in [7], in assay [8], in [9], in assay [10] and in assay [11] was “inactive” each time.

Take `CCn1cc[n+](C)c1` (tested in a mixture with another compound): the Potency result in assay [12], in assay [1], in assay [3], in assay [4], in assay [5] and in assay [6] was “inactive” each time. The Potency result in assay [7], in [8], in assay [9], in assay [10] and in assay [11] was “inactive” throughout.

As for `CC1(C)C(C=C(Cl)Cl)C1C(=O)OC(C#N)c1ccc(F)c(Oc2ccccc2)c1` (centres undefined), the Potency result in assay [12], in [13], in assay [1], in assay [14], in assay [15] and in [3] was “inactive” each time. The Potency entry in [5], in assay [6], in assay [7], in assay [8] and in assay [9] was “inactive” in each case.

Regarding `CC(C)c1c(CN(C)C(C)Cc2ccccc2)n(C)n(-c2ccccc2)c1=O` (centres undefined), the Potency entry in [12], in assay [13], in assay [14], in [15], in assay [3] and in [4] was “inactive” in each case. In addition, the Potency result in assay [5], in assay [6], in assay [7], in assay [8], in assay [9] and in assay [10] was “inactive” in each case. For the same compound, the Potency in [1] was 13.3 µM (active).

As to `O=P(Cl)(Cl)Cl`, the Potency entry in assay [12], in [16], in [2], in assay [3], in assay [4] and in [5] was “inactive” in each case. In addition, the Potency result in assay [6], in [7], in assay [8], in assay [9], in assay [10] and in assay [11] was “inactive” throughout.

As to `CC(=O)[O-].CC(=O)[O-].CC(=O)[O-].[Cr+3]`, the Potency result in assay [12], in assay [1], in assay [2], in assay [3], in assay [4] and in assay [5] was “inactive” throughout. In addition, the Potency entry in assay [6], in assay [7], in [8], in assay [9] and in [11] was “inactive” throughout.

For `O=[N+]([O-])[O-].[Tl+]`, the Potency result in assay [12], in [2], in [14], in [4], in assay [5] and in [6] was “inactive” in each case. Also, the Potency entry in [7], in assay [8], in assay [9] and in [10] was “inactive” throughout.

On to `CCCN`, for which the Potency entry in assay [12], in [1], in assay [14], in assay [4], in assay [5] and in assay [6] was “inactive” each time. Besides, the Potency entry in assay [7], in [8], in assay [9] and in assay [10] was “inactive” throughout.

Regarding `CCCC[N+]1(C)CCCC1` (tested in a mixture with another compound), the Potency result in assay [12], in assay [2], in [14], in assay [3], in assay [4] and in assay [5] was “inactive” each time. Besides, the Potency entry in [6], in [7], in [8], in [9], in assay [10] and in [11] was “inactive” in each case.

With `O=c1[nH]c2cc(Cl)ccc2n1C1CCNCC1`, the Potency entry in assay [12], in [13], in assay [16], in assay [17], in [2] and in assay [14] was “inactive” in each case. The Potency result in [15], in [18], in assay [5], in [6], in assay [7] and in [8] was “inactive” each time. In addition, the Potency entry in assay [9] and in [10] was “inactive” in each case.

As to `C[C@]12CC[C@H]3[C@@H](CCC4=CC(=O)CC[C@@H]43)[C@@H]1CC[C@@H]2OC(=O)CCc1ccco1`, the Potency in [12] was 26.6 µM (active); in [2], 21.1 µM (active); in assay [3], 21.1 µM (active). The Potency result in assay [15], in assay [5], in [6], in assay [7], in [8] and in assay [9] was “inactive” in each case.

Values taken from PubChem BioAssay (Tox21).
